# Source: PubChem BioAssay AID588856 (National Center for Advancing Translational Sciences (NCATS), 2011)
# About 3,100 (0.76%) of roughly 410,000 compounds were called active. A call without a number means that no potency is given here. The call rests on the fitted dose curve; in most records, active means well fitted cell-killing curve with a large enough effect; inactive means no such curve, though single readings can be large or run the other way. Only a selection was taken, and actives are over-represented in it overall.
# Assay: qHTS for Inhibitors of TGF-b: Cytotox Counterscreen
# Conditions: HepG2 CAGA-GFP viability, ATP luminescence, 18 h; series mostly up to 46.1 µM
# Description: TGF-b is a main component in the TGF-b signaling pathway which plays diverse roles in cellular and development pathways. TGF-b is mediated by transcription factors called "Smads". Although the Smad-dependent pathway is the primary canonical TGF-b signaling mode, TGF-b1 can also activate alternative signaling pathways, including those involving MAPK (ERK, JNK and p38). This interaction may mediate or enhance Smad-dependent responses, or can exert Smad-independent effects. The complexity of this signaling cascade allows the TGF-b superfamily to perform unique, overlapping or redundant functions. We believe that targeting the TGF-beta pathway at the Smad-transcription factor level may eliminate the consequences of disrupting the entire pathway and offer specificity without affecting other signaling pathways. Smad3 is the primary transducer of TGF-b's signals and Smad3 regulates many functions attributed to TGF-b signaling. We hypothesize that Smad3 inhibitors will selectively eliminate Smad3-specific TGF-beta signals without undesired off-target effects. We aim to identify Smad3-small molecule antagonists using a quantitative high throughput screening (qHTS) approach.
# A high-throughput assay was developed to screen the NIH Molecular Libraries Small Molecule Repository (MLSMR). This is a cell based assay, where TGF-b is tagged with GFP. This is a counterscreen that evaluates the cytotoxicity of the compounds that were screened in the primary cell-based screen (AID 588855).
# MH087449NIH Chemical Genomics Center [NCGC]
# NIH Molecular Libraries Probe Centers Network [MLPCN]
# Assay Submitter (PI): Sushil Rane, National Institute of […]
# Suspensions of trypsinized HEPG2 CAGA-GFP cells were dispensed into white, tissue culture-treated, solid 1536-well plates at 5uL/well (1000 cells/well final concentration) in DMEM medium supplemented with 1% FBS. Plates were incubated at 37 degrees C for 2 hours, after which 23 nL of compounds or DMSO were delivered to each well using a pin tool. One uL of recombinant TGF-beta in DMEM (1% FBS) was then dispensed (500 pg/mL final concentration), and plates were incubated at 37 degrees C for 18 hours. Two uL of CellTiter Glo (Promega), a luminescence-based viability reagent, was dispensed, followed by a 10 minute room temperature incubation. The plates were then measured on a PerkinElmer ViewLux plate reader for luminescence (clear filter) using a 5 second exposure. The %Activity was determined from the corrected luminescence values. Wells containing media only (no cells) were used to normalize %Activity of identified toxic compounds; media-only wells corresponded to 100%Activity (complete cell-killing), while DMSO-dosed cell controls were used to normalize 0%Activity (no toxicity).
# Concentration-response curves were fitted to the signals arising from the resulting luminescence. The concentration-effect curves were then classified based on curve quality (r2), response magnitude and degree of measured activity, and compounds were subsequently categorized based on their curve class.
# Potency means the concentration at half of the fitted maximal effect.
row,SMILES,Potency
1,ClCCN(CCCl)c1ccc(C=Nc2ccc(/C=C/c3ccnc4ccccc34)cc2)cc1,inactive
2,COc1ccc2cc1Oc1ccc(cc1)C[C@H]1c3cc(c(OC)cc3CCN1C)Oc1c(O)c(OC)cc3c1[C@H](C2)N(C)CC3,7.94 µM (active)
3,COc1cc([C@@H]2c3cc4c(cc3[C@H](OC(C)=O)[C@H]3COC(=O)[C@H]23)OCO4)cc(OC)c1OC,inactive
4,COc1ccc(CCNC(=O)CCn2c(=O)oc3ccccc32)cc1OC,inactive
5,CCOP(=O)(OCC)C(Cc1ccccc1)N=C(c1ccccc1)c1ccccc1 (centres undefined),inactive
6,N#Cc1c(Cl)c(Cl)c(Cl)c(C#N)c1Cl,0.316 µM (active)
7,Cc1ccc(C(O)P(=O)(OC(C)C)c2ccc(N(C)C)cc2)cc1 (centres undefined),inactive
8,Cc1ccc2c(c1)C1C[N+](C)(CC(=O)c3ccccc3)CCC1N2C(=O)c1ccccc1Cl (centres undefined),inactive
9,CCCCOP(=O)(c1ccc(N(C)C)cc1)C(O)c1cc(OC)ccc1OC (centres undefined),inactive
10,CN(C)CC1Oc2ccccc2OC1(O)c1ccccc1 (centres undefined),3.98 µM (active)
11,O=c1[nH]c(=S)[nH]c(O)c1/C=C1\C=Nc2ccccc21,inactive
12,CO[C@H]1[C@@H](O)[C@@H](C)O[C@H](O[C@H]2[C@H](Oc3cccc4c(O)c5c(=O)oc6ccc(C)c7c(=O)oc(c34)c5c67)O[C@H](C)[C@H](O)[C@@H]2O)[C@@H]1O,inactive
13,CC(C)(C)c1ccc(CN2C(=O)CN=C(c3ccccc3)c3ccccc32)cc1,12.6 µM (active)
14,COc1c(O)ccc2c1-c1c3c(cc4c1C(C2)N(C)CC4)OCO3 (centres undefined),inactive
15,COC(=O)C1=C(c2ccccc2)C[C@@H]2CC[C@H]1N2C(=O)NCc1ccco1,inactive
16,O=C1CC(=O)N(Cc2ccccc2)C(=O)N1CCCCCCN1C(=O)CC(=O)N(Cc2ccccc2)C1=O,inactive
17,Brc1cc(Br)c(Oc2cc(Br)c(Br)cc2Br)cc1Br,inactive
18,O=C1NC(=O)N(Cc2ccco2)C(=O)/C1=C\c1ccc(-c2ccc(F)cc2)o1,12.6 µM (active)
19,Cc1ncoc1C(=O)NCC1=C(c2cccc3ccccc23)C[C@@H]2CC[C@H]1N2Cc1ccco1,inactive
20,COc1cc(Cn2c(N)c(C(=O)NCc3ccco3)c3nc4ccccc4nc32)cc(OC)c1OC,17.8 µM (active)
21,CC(C)OP(=O)(OC(C)C)C(Nc1ccccc1)c1cccc([N+](=O)[O-])c1 (centres undefined),inactive
22,CCOC(=O)c1ccc(NC(=O)CCn2c(=O)oc3ccccc32)cc1,inactive
23,COc1ccc2c(c1O)-c1cccc3c1[C@@H](C2)N(C)CC3,inactive
24,CCN(CC)C(=O)Oc1ccc(OC(=O)N(CC)CC)cc1,inactive
25,COc1ccccc1CNC(=O)C(Cc1ccccc1)NS(=O)(=O)c1ccc2c(c1)oc(=O)n2C (centres undefined),inactive
26,CCOC(=O)C(NS(=O)(=O)c1ccc(C)cc1)(C(F)(F)F)P(=O)(OCC(C)C)OCC(C)C (centres undefined),inactive
27,COc1ccccc1CNC(=O)Cn1c(=O)oc2cc(Cl)ccc21,inactive
28,Cn1c(=O)oc2cc(S(=O)(=O)N3CCC(C(=O)Nc4ccc(OC(F)(F)F)cc4)CC3)ccc21,inactive
29,CC(C)COC(=O)n1c(=O)oc2ccc(S(=O)(=O)N3CCCCC3)cc21,inactive
